What all share (type): functional
Assay [1] has as its target Solute carrier family 2, facilitated glucose transporter member 1 (Homo sapiens) (UniProt P11166). The assay is described as follows: ST_JUDE_LEISH: Cytotoxicity at 2uM final concentration against transgenic Leishmania Mexicana promastigotes LmGLUT1 that are glucose transport deficient and complemented with the human glucose transporter GLUT1. Activity is measured by DNA content using SYBR green in vitro.

Assay [2] addresses Hexose transporter 1 (Plasmodium falciparum) (UniProt O97467). The assay can be described thus: ST_JUDE_LEISH: Cytotoxicity at 2uM final concentration against transgenic Leishmania Mexicana promastigotes LmPfHT that are glucose transport deficient and complemented with the Plasmodium falciparum hexose transporter. Activity is measured by DNA content using SYBR green in vitro.

In assay [3] the target is Glucose transporter (Leishmania mexicana) (UniProt O61059). The assay can be described thus: ST_JUDE_LEISH: Cytotoxicity at 2uM final concentration against transgenic Leishmania Mexicana promastigotes LmGT2 that are glucose transport deficient and complemented with the L. Mexicana glucose transporter 2. Activity is measured by DNA content using SYBR green in vitro.

In ChEMBL document CHEMBL3433997, “St. Jude Leishmania screening dataset” (2016) one finds inhibition data, which are given here for 37 molecules.

As usually defined, the inhibition is the drop in the measured response relative to a control, in per cent.

Molecules are shown by their SMILES.

Sequence of Solute carrier family 2, facilitated glucose transporter member 1 (Homo sapiens) (P11166 whole entry): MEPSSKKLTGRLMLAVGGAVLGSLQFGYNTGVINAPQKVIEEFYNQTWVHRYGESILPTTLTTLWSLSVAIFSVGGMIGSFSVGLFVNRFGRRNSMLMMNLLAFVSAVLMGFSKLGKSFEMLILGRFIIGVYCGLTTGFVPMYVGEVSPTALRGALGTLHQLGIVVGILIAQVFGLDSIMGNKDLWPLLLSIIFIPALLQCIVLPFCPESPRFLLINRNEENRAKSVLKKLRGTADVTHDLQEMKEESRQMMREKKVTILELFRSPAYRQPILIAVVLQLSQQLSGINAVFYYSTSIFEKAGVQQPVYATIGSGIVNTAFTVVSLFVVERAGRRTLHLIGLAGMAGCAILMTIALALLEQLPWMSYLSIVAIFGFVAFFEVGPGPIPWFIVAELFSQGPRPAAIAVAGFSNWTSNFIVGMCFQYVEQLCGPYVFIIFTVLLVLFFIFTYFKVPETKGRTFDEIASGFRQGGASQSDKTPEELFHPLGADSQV

Take `Cc1ccc2c(-c3ccc([N+](=O)[O-])o3)cc(C)nc2c1`: the inhibition was 54.3% in assay [1], 46.4% in assay [2] and 7.05% in assay [3].
For `CN(C)c1cc(C(=O)N[C@@H](Cc2ccccc2)[C@H](O)CNC2CCCCC2)cc2[nH]ccc12`, the inhibition in assay [1] worked out at 5.43%; in assay [2], 4.72%; in assay [3], 7.44%.
In the case of `CCOC(=O)NC1=NC(C)(C)N(OCCCOc2cc(Cl)c(Cl)cc2Cl)C(NC(=O)OCC)=N1`, the inhibition was determined as 2.08% in assay [1], 0.27% in assay [2] and 1.36% in assay [3].
Taken in the same sequence, the figures for `O=C(NCCc1ccccc1)N(Cc1ccc(-c2cccc(CN3CCNCC3)c2)cc1)C1CCN(Cc2ccccc2)CC1` were 1.57%, 1.61% and 0.74%.
Turning to `COc1ccc(C(=O)Nc2cc(Br)c3c(c2)CNCC3)cc1Br`, the inhibition is 2.73% in assay [1], 3.54% in assay [2] and 1.69% in assay [3].
In the case of `COc1ccc(F)cc1-c1ccc(C(=O)N2CCCN(c3ccc(C#N)cn3)CC2)cc1`, the inhibition in assay [1] was 0.86%; in assay [2], 0.21%; in assay [3] it was -5.82%.
Turning to `COc1cc(Nc2ncc3c(C)nc(-c4cccc(Nc5ccc(CN6CCS(=O)(=O)CC6)cc5)c4)n3n2)cc(OC)c1OC`, the inhibition in assay [1] is 14%; in assay [2], 5.79%; in assay [3], 3.49%.
As for `CC(=O)Oc1cc(C)ccc1C1CCN(CCCCNC(=O)c2ccc(-c3ccc(C(F)(F)F)cc3)cc2)CC1`, the inhibition worked out at 1.9% in assay [1], 2.04% in assay [2] and 1.11% in assay [3].
Regarding `Nc1nc(O)c2cc(CN(C=O)c3ccc(C(=O)N[C@@H](CCC(=O)O)C(=O)O)cc3)ccc2n1`, the inhibition in assay [1] was 6.36%; in assay [2] it was 4.17%; in assay [3], 2.98%.
On to `O=C1SC(=Cc2ccc(O)c(O)c2)C(=O)N1c1ccccc1`, for which the figures for the inhibition in assay [1], in assay [2] and in assay [3] were 2.29%, 2.56% and 0.86%, respectively.
In the case of `N#Cc1cncc(-c2nc3c(N4CCC(N5CCCC5)CC4)cccc3n2CCNCc2ccccc2)c1`, the inhibition turned out to be 0.91% in assay [1], 0.8% in assay [2] and 3.98% in assay [3].
On to `CCCc1cc(N2CCC(N3CCCC3)CC2)nc(Nc2ccc(OC)cc2)n1`, for which the inhibition was determined as 1.06% in assay [1], 2.18% in assay [2] and 0.63% in assay [3].
In the case of `O=S(=O)(NCCN1CCCC1)c1cccc(-c2ccc(CNCc3ccc(F)cc3)cc2)c1`, the results for the inhibition in assay [1], in assay [2] and in assay [3] were 7.08%, 3.37% and 4.19%, respectively.
Consider `CC(Oc1cccc(Cl)c1)C(=O)N1CCc2ccccc21` (stereo unspecified), for which the inhibition in assay [1] was -1.29%; in assay [2], -1.34%; in assay [3], -1.29%.
With `CN(C)CC(=O)NCC(NCCCNc1cc(=O)c2ccccc2[nH]1)c1cc(Br)cc(Br)c1` (stereo unspecified), the inhibition in assay [1] came to 5.5%; in assay [2] it was 5.13%; in assay [3] it was 5.64%.
As to `COc1ccc(C(C(=O)NC2CCN(C[C@H](O)c3ccnc4ccc(OC)cc34)CC2)N2CCc3ccccc3C2)cc1` (stereo partly specified), the inhibition in assay [1] is 2.66%; in assay [2], 2.33%; in assay [3], 2.69%.
As for `Cc1cc(=NN=Cc2ccccc2)c2cc(F)ccc2[nH]1`, the values for the inhibition in assay [1], in assay [2] and in assay [3] were 4.17%, 0.79% and 6.79%, respectively.
As for `O=C(Nc1ccccc1F)NC1CCN(c2ccnc(Nc3ccc(F)cc3)n2)CC1`, the inhibition was 2.94% in assay [1], 2.19% in assay [2] and 0.02% in assay [3].
For `Cn1c(/C=C/C(=O)NC2CCC(CCN3CCc4ccc(C#N)cc4CC3)CC2)cc2ccccc21` (stereo unspecified), the inhibition stood at 2.51% in assay [1], 4.9% in assay [2] and 3.48% in assay [3].
For the molecule `CN(C)Cc1cccc(-c2ccc(NC(=O)c3ccc4c(=O)n(C5CCCCC5)cnc4c3)cc2)c1`, the inhibition came out at 76% in assay [1], 80.4% in assay [2] and 79.8% in assay [3].
For `O=[N+]([O-])c1ccc2nc(Nc3ccc(Cl)c(Cl)c3)c(Nc3ccc(Cl)c(Cl)c3)nc2c1`, in that order: 0.54%, 1.45% and 1.69%.
Taken in the same sequence, the figures for `CC(C)(C)CNCC(C)(C)c1nc(-c2ccc(Cl)c(O)c2)c(-c2ccncc2)[nH]1` were -1.13%, 0% and -1.37%.
Taken in the same sequence, the figures for `COc1ccc(Nc2nccc(NCCNC(=O)c3cc4ccccc4s3)n2)cc1` were 5.11%, 3.59% and -0.64%.
Take `Nc1nc(N)c2c(ccc3c2ccn3CCCCO)n1`: the inhibition came out at 5.49% in assay [1], 7.01% in assay [2] and 6.28% in assay [3].
As for `CCC(C)NS(=O)(=O)c1ccc2nc(Nc3ccc(C)c(Cl)c3)n(C3CCCCC3)c2c1` (stereo unspecified), the results for the inhibition in assay [1], in assay [2] and in assay [3] were 5.56%, 5.72% and 4.46%, respectively.
For `Nc1n[nH]c(-c2ccccc2Nc2ccnc3cc(-c4nccs4)ccc23)n1`, in that order: 1.03%, 0.07% and -0.15%.
For `O=C(NC1CCN(Cc2ccccc2O)C1)c1ccc(-c2ccccc2)cc1` (stereo unspecified), in that order: 0.98%, 0.41% and 1.16%.
For `Cc1ccc(C(O)CNc2ccnc(Nc3cccc(-c4csc(C)n4)c3)n2)cc1` (stereo unspecified), in that order: -0.56%, -1.05% and -1.54%.
For `CCc1ccc(C2CCN(CCCCNC(=O)c3ccc(NC(=O)c4ccc(Cl)cc4)cc3)CC2)c(OCCO)c1`, the inhibition turned out to be 3.01% in assay [1], 2.33% in assay [2] and 1.61% in assay [3].
Regarding `COCCNCc1ccc(-c2cccc(CNc3ccc(OC)cc3)c2)cc1`, the inhibition in assay [1] was 11.3%; in assay [2], 8.16%; in assay [3], 5.16%.
With `Cn1nccc1C(=O)NCCNCc1ccc(-c2cccc(-c3nc4cc(F)ccc4[nH]3)c2)cc1`, the inhibition in assay [1] is -0.28%; in assay [2] it was -4.29%; in assay [3], -1.92%.
Consider `O=C(/C=C/c1ccc(Cl)c(Cl)c1)NCCCCCN1CCC(NC(=S)Nc2ccc(Cl)cc2)CC1`, for which the values for the inhibition in assay [1], in assay [2] and in assay [3] were 9.42%, 8.02% and 6.39%, respectively.
Take `COc1cc(Cc2cnc(N)nc2N)cc(OCCCOc2ccccc2)c1OC`: the results for the inhibition in assay [1], in assay [2] and in assay [3] were 7.68%, 4.04% and 4.99%, respectively.
Turning to `CCN(C1CCCCC1)S(=O)(=O)c1ccc(OC)c(N2CCN(C(=O)C(Cl)(Cl)Cl)CC2)c1`, the inhibition in assay [1] was -1.48%; in assay [2], -2.46%; in assay [3], -0.47%.
As to `O=C(NC1CC1)c1cnc(N2CCN(Cc3ccc(Cl)cc3)CC2)c(Cl)c1`, the inhibition was 5.43% in assay [1], 1.16% in assay [2] and -5.97% in assay [3].
Turning to `CC(=O)Oc1c(C2C=CCCC2)c(OC(C)=O)c2ccccc2c1OC(C)=O` (stereo unspecified), the inhibition worked out at 1.04% in assay [1], 3.27% in assay [2] and 1.98% in assay [3].
For `CC(=O)Nc1ccc(OCCCCN(Cc2ccccc2C(F)(F)F)c2ccc(C(F)(F)F)c(C#N)c2)c(Cl)c1`, the inhibition in assay [1] is 0.27%; in assay [2], 3.28%; in assay [3], 0.64%.
